Data on 13 compounds can be found in PubChem BioAssay (Tox21).

Several values for one entry are separate records, joined by “and”; a condition that tells them apart may be missing. Equal entries are not always repeated. Inconclusive results are not listed. The source holds several records for some structures; these can differ, active in one and inactive in another. Activity calls are given as the source filed them. The call rests on the fitted dose curve; in most records, active means well fitted curve in the direction sought with a large enough effect in the repeat runs; inconclusive means weak or mixed curves; inactive means no such curve, though single readings can be large; an effect the other way counts as inactive or inconclusive.

The nature of assay [1]: qHTS RealTime-Glo MT Cell Viability Assay in HEK293 cells - 16 hour (AID 1224872). Further: nearly all actives have a fitted effect of over 50% in size. Further: potency means the concentration at half of the fitted maximal effect. The method, boiled down: (§1)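 Nonlytic real-time viability readout: viable cells convert prosubstrate to NanoLuc substrate, giving luminescence proportional to live cell number. HEK293, 600 cells/well, compound added after 5 h, continuous culture at 37 C.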
(In general: qHTS replaces the single test concentration by a dilution series.)

Assay [2] can be described thus: qHTS RealTime-Glo MT Cell Viability Assay in HepG2 cells - 8 hour (AID 1224873). Further: nearly all actives have a fitted effect of over 55% in size. Further: potency means the concentration at half of the fitted maximal effect. Summed up: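 Real-time viability: cells seeded at 600 per well together with NanoLuc and cell-permeant prosubstrate, compounds added after 5 h incubation. Luminescence tracked at 0, 8, 16, 24, 32 and 40 h of exposure.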
Assay [3] is described as follows: qHTS RealTime-Glo MT Cell Viability Assay in HEK293 cells - 40 hour (AID 1224874). Further: nearly all actives have a fitted effect of over 50% in size. Further: potency means the concentration at half of the fitted maximal effect. The note with it: RealTime-Glo luminescence; max response: stronger effect = lower value. Summed up:
(§2)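 Luminescence, which tracks viable cell number through reduction of the prosubstrate to a NanoLuc substrate, was read over continuous 37 C culture. Cells (600/well) were premixed with reagent and rested 5 h before 23 nL of compound in DMSO was pinned.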

Assay [4] is described as follows: A CellTox Green Cytotoxicity Assay to monitor cytotoxicity in HEK293 cells - 24 hour (AID 1224875). Further: nearly all actives have a fitted effect of over 45% in size. Further: potency means the concentration at half of the fitted maximal effect. Summed up:
(§3)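 Fluorescence from a DNA-binding dye excluded by viable cells was measured repeatedly in the same HEK293 wells (600 cells/well) during continuous compound exposure at 37 C. Each assay gives one read point: 0, 8, 16, 24, 32 or 40 h.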

Assay [5] can be described thus: A CellTox Green Cytotoxicity Assay to monitor cytotoxicity in HepG2 cells - 16 hour (AID 1224876). Further: nearly all actives have a fitted effect of over 45% in size. Further: potency means the concentration at half of the fitted maximal effect. The method, boiled down: (§4)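 Real-time cytotoxicity: fluorescence of a cell-impermeant cyanine dye binding DNA of dead HepG2 cells, measured repeatedly (0–40 h) during compound exposure at 37 C. Cells seeded 600/well with reagent, dosed after 5 h.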
Assay [6] can be described thus: qHTS RealTime-Glo MT Cell Viability Assay in HepG2 cells - 32 hour (AID 1224877). Further: nearly all actives have a fitted effect of over 55% in size. Further: potency means the concentration at half of the fitted maximal effect. Summed up:
(§5)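 Luminescence read-out: viable HepG2 cells reduce a prosubstrate to a NanoLuc substrate, giving a signal proportional to live cell number. Reads taken at 0, 8, 16, 24, 32 and 40 h of compound exposure at 37 C.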

Assay [7] is described as follows: A CellTox Green Cytotoxicity Assay to monitor cytotoxicity in HepG2 cells - 24 hour (AID 1224878). Further: nearly all actives have a fitted effect of over 45% in size. Further: potency means the concentration at half of the fitted maximal effect. The method, boiled down: as §4
Assay [8] is described as follows: A CellTox Green Cytotoxicity Assay to monitor cytotoxicity in HepG2 cells - 40 hour (AID 1224879). Further: nearly all actives have a fitted effect of over 40% in size. Further: potency means the concentration at half of the fitted maximal effect. Summed up:
as §4

The nature of assay [9]: qHTS RealTime-Glo MT Cell Viability Assay in HEK293 cells - 0 hour (AID 1224880). Further: top concentration of the series differs between compounds; nearly all actives have a fitted effect of over 45% in size. Summed up:
as §2

The nature of assay [10]: A CellTox Green Cytotoxicity Assay to monitor cytotoxicity in HEK293 cells - 32 hour (AID 1224881). Further: nearly all actives have a fitted effect of over 40% in size. Further: potency means the concentration at half of the fitted maximal effect. The method, boiled down:
as §3

The nature of assay [11]: A CellTox Green Cytotoxicity Assay to monitor cytotoxicity in HepG2 cells - 0 hour (AID 1224882). Further: nearly all actives have a fitted effect of over 35% in size. Summed up: as §4
Assay [12] can be described thus: A CellTox Green Cytotoxicity Assay to monitor cytotoxicity in HepG2 cells - 32 hour (AID 1224883). Further: nearly all actives have a fitted effect of over 50% in size. Further: potency means the concentration at half of the fitted maximal effect. The method, boiled down:
as §4

The nature of assay [13]: A CellTox Green Cytotoxicity Assay to monitor cytotoxicity in HEK293 cells - 8 hour (AID 1224884). Further: nearly all actives have a fitted effect of over 35% in size. Further: potency means the concentration at half of the fitted maximal effect. The method, boiled down:
as §3

Assay [14] can be described thus: qHTS RealTime-Glo MT Cell Viability Assay in HepG2 cells - 16 hour (AID 1224885). Further: nearly all actives have a fitted effect of over 50% in size. Further: potency means the concentration at half of the fitted maximal effect. Summed up:
as §5

Assay [15] can be described thus: qHTS RealTime-Glo MT Cell Viability Assay in HEK293 cells - 24 hour (AID 1224886). Further: nearly all actives have a fitted effect of over 50% in size. Further: potency means the concentration at half of the fitted maximal effect. Summed up:
as §1

Assay [16] can be described thus: qHTS RealTime-Glo MT Cell Viability Assay in HEK293 cells - 8 hour (AID 1224887). Further: nearly all actives have a fitted effect of over 50% in size. Further: potency means the concentration at half of the fitted maximal effect. The method, boiled down:
as §2

The nature of assay [17]: A CellTox Green Cytotoxicity Assay to monitor cytotoxicity in HepG2 cells - 8 hour (AID 1224890). Further: nearly all actives have a fitted effect of over 45% in size. Further: potency means the concentration at half of the fitted maximal effect. The method, boiled down:
as §4

Assay [18] can be described thus: qHTS assay to identify small molecule antagonists of the estrogen receptor alpha (ER-alpha) signaling pathway using the BG1 cell line in the presence of 0.1 nM 17-beta-estradiol - cell viability counter screen (AID 1259241). Further: nearly all actives have a fitted effect of over 40% in size. Summed up:
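Live-cell protease activity (CellTiter-Fluor fluorescence, 30 min) was read in the same wells after VM7Luc4E2 cells had been exposed to compounds with 0.1 nM 17beta-estradiol for 22 hr at 37C.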

Assay [19] is described as follows: A CellTox Green Cytotoxicity Assay to monitor cytotoxicity in HEK293 cells - 16 hour (AID 1224888). Further: nearly all actives have a fitted effect of over 35% in size. Further: potency means the concentration at half of the fitted maximal effect. Summed up: as §3
Assay [20] can be described thus: qHTS RealTime-Glo MT Cell Viability Assay in HepG2 cells - 0 hour (AID 1224889). Further: nearly all actives have a fitted effect of over 50% in size. Summed up:
as §5
On the % scale 0 is the no-effect control and ±100 the full control effect.

For `CCC(C)C(=O)OC` (configuration not stated), the Potency entry in assay [1], in assay [2], in assay [4], in [5], in [6] and in assay [7] was “inactive” throughout. The Potency result in assay [8], in assay [9], in assay [10], in assay [11], in assay [12] and in [13] was “inactive” each time. Further, the Potency entry in [14], in [15], in [16], in assay [17] and in assay [18] was “inactive” in each case. Moreover, the max response in assay [3] is 4.5% (inactive).

Turning to `OCCCc1cccnc1`, the Potency result in assay [1], in [2], in assay [4], in assay [5], in assay [6] and in assay [7] was “inactive” each time. Moreover, the Potency entry in [8], in [9], in assay [10], in [12], in assay [13] and in assay [14] was “inactive” in each case. Also, the Potency entry in [15], in assay [16], in [19] and in [17] was “inactive” each time. In [3], the max response is -2.22% (inactive).

Turning to `CCOCOCC`, the Potency result in assay [1], in assay [2], in [4], in assay [5], in assay [6] and in assay [7] was “inactive” in each case. For the same compound, the Potency entry in [8], in assay [9], in assay [11], in assay [12], in [13] and in [14] was “inactive” throughout. Further, the Potency entry in [15], in assay [16], in assay [17] and in [18] was “inactive” in each case. Further, the max response in assay [3] was 5.75% (inactive).

Turning to `CCCCCCCC(C)=O`, the Potency entry in assay [1], in [2], in assay [4], in assay [5], in assay [6] and in assay [7] was “inactive” in each case. The Potency entry in [8], in [9], in assay [10], in assay [11], in assay [12] and in [13] was “inactive” in each case. Further, the Potency entry in assay [14], in [16], in [19], in assay [20], in assay [17] and in assay [18] was “inactive” throughout. The max response in assay [3] was 0.179% (inactive).

For `Cc1cc(C)c(C=O)c(C)c1`, the Potency entry in assay [1], in assay [2], in [4], in assay [5], in [7] and in assay [8] was “inactive” throughout. Moreover, the Potency entry in assay [10], in assay [12], in assay [13], in assay [14], in assay [15] and in assay [16] was “inactive” throughout. For the same compound, the Potency entry in assay [19] and in [18] was “inactive” throughout. The max response in [3] was 8.02% (inactive).

With `CCOC(=O)CN`, the Potency result in [1], in assay [2], in assay [4], in assay [5], in assay [6] and in assay [7] was “inactive” throughout. Besides, the Potency result in assay [8], in assay [9], in assay [10], in [11], in assay [12] and in [13] was “inactive” each time. Besides, the Potency entry in [14], in assay [16], in assay [19] and in assay [18] was “inactive” in each case. For the same compound, in assay [3], the max response was -0.943% (inactive).

Consider `Cc1oc(-c2ccccc2)nc1CCOc1ccc(C[C@H](Nc2ccccc2C(=O)c2ccccc2)C(=O)O)cc1`, for which the Potency entry in [1], in assay [2], in assay [4], in assay [5], in [6] and in assay [9] was “inactive” in each case. Moreover, the Potency result in [10], in assay [11], in assay [13], in assay [14], in [15] and in assay [16] was “inactive” each time. Also, the Potency entry in [19] is “inactive”. The max response in assay [3] was 0.495% (inactive).

As for `CNC(=S)NN`, the Potency result in [1], in [2], in assay [4], in assay [5], in assay [6] and in assay [7] was “inactive” in each case. Further, the Potency entry in assay [9], in assay [10], in assay [12], in assay [13], in [14] and in assay [16] was “inactive” in each case. The Potency result in assay [19], in assay [20], in assay [17] and in assay [18] was “inactive” each time. The Potency in assay [3] is 19.5 µM (active).

On to `CC(NCCC(c1ccccc1)c1ccccc1)c1ccccc1` (configuration not stated), for which the Potency in assay [1] is 21.3 µM (active); in [2], 21.3 µM (active); in assay [3], 16.9 µM (active); in assay [4], 21.3 µM (active); in assay [5] it was 23.9 µM (active); in [6], 23.9 µM (active). In addition, the Potency is 16.9 µM (active) in assay [7]; 15.1 µM (active) in assay [8]; 21.3 µM (active) in assay [10]; 15.1 µM (active) in assay [12]; 21.3 µM (active) in [14]; 19 µM (active) in assay [15]. Further, the Potency was 21.3 µM (active) in [16], 21.3 µM (active) in assay [19] and 23.9 µM (active) in assay [17]. The Potency result in assay [11], in assay [13], in assay [20] and in [18] was “inactive” in each case.

With `CO[Si](CCC1CCC2OC2C1)(OC)OC` (configuration not stated), the Potency entry in assay [1], in assay [2], in assay [4], in assay [5], in [6] and in assay [7] was “inactive” in each case. Further, the Potency entry in assay [8], in assay [9], in assay [10], in assay [11], in assay [12] and in assay [13] was “inactive” throughout. Further, the Potency result in assay [14], in assay [16], in assay [19], in assay [20], in [17] and in assay [18] was “inactive” in each case. For the same compound, the max response in assay [3] is 8.81% (inactive).

For the compound `CCN(CC)c1cccc(C)c1`, the Potency result in [1], in [2], in assay [4], in [5], in assay [6] and in [7] was “inactive” each time. Also, the Potency result in [8], in [9], in assay [11], in assay [12], in assay [13] and in assay [14] was “inactive” throughout. The Potency result in assay [15], in assay [16], in [19], in [20], in assay [17] and in assay [18] was “inactive” each time. In addition, the max response in [3] was -4.54% (inactive).

`CCCCC(CC)COC(=O)c1ccc(O)cc1` (configuration not stated): the Potency in assay [1] is 54.7 µM (active); in assay [3], 48.8 µM (active); in assay [4], 43.5 µM (active) and 21.9 µM (active); in [5], “inactive and 30.9 µM (active)”; in [7] it was 34.7 µM (active); in assay [8], 34.7 µM (active). Also, the Potency is 43.5 µM (active) and 21.9 µM (active) in assay [10]; 34.7 µM (active) in assay [12]; 43.5 µM (active) in assay [13]; 54.7 µM (active) in assay [15]. In addition, the Potency result in assay [2], in [6], in assay [9], in assay [11], in assay [14] and in [20] was “inactive” throughout. Also, the Potency result in [18] is “inactive”.

Regarding `CCOC(OCC)C(=O)c1ccccc1`, the Potency entry in [1], in assay [2], in assay [4], in assay [5], in assay [6] and in assay [7] was “inactive” each time. In addition, the Potency entry in assay [8], in [9], in [10], in [11], in assay [12] and in assay [13] was “inactive” throughout. Also, the Potency result in assay [14], in assay [16], in assay [19], in [20], in assay [17] and in assay [18] was “inactive” throughout. The max response in assay [3] was 0.351% (inactive).
